The text below walks through data of PubChem BioAssay AID493221 (Johns Hopkins Ion Channel Center, 2011).

Hit rate of the full screen: of about 2,400 compounds, about 1,700 (71%) were called active.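 How the source made its calls: active means choline transporter activity left, mean of duplicates at 10 µM, below buffer-only control mean minus 3 SD; inactive means the rest.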 The set was probably picked from earlier hits. These entries were drawn from the full list.

In the assay the target is High affinity choline transporter 1 (Homo sapiens) (UniProt Q9GZV3). Put plainly: human choline transporter blockers – cell-based, membrane potential dye, duplicate, confirmation (AID 493221). To be noted: CHT-expressing cells, at 10 µM, LV-to-AA substituted CHT, HEK293 cells.
High affinity choline transporter 1 (Homo sapiens), sequence (Q9GZV3 whole entry, looked up): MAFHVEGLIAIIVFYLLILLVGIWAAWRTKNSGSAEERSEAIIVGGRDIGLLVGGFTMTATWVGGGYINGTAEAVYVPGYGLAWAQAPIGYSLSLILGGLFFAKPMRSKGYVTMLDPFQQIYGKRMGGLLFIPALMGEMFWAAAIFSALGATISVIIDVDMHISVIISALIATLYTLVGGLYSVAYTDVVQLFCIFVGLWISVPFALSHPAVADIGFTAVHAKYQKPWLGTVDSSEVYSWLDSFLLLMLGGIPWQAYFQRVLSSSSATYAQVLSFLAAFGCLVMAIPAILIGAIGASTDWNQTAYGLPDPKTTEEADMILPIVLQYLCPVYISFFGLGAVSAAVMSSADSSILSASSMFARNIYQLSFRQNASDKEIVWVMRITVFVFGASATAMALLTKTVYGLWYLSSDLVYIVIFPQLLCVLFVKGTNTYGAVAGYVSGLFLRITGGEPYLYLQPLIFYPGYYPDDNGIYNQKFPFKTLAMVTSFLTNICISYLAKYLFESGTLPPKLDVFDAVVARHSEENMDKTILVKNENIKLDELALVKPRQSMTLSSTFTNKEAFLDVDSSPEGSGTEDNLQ
Consider `CN(C)c1ccc(Nc2c3c4c(cccc4n(C)c2=O)C(=O)c2ccccc2-3)cc1`, for which the CHT activity remaining % of control (stronger effect = lower value) is 42.1% (active).
For `CC(=O)N1CCN(S(=O)(=O)c2cccc(C(=O)NC3CCC(C)CC3)c2)CC1` (stereo not given), the CHT activity remaining % of control (stronger effect = lower value) is 70.5% (active).
Next, `O=S(=O)(Cc1cc(Cl)nc(-c2cccnc2)n1)c1ccccc1`: 60.6% (active).
As to `Cc1oc2c(F)c(F)c(F)c(F)c2c1S(=O)(=O)Nc1cccc(C(F)(F)F)c1`, the CHT activity remaining % of control (stronger effect = lower value) was 57.3% (active).
Regarding `Cc1ccc(S(=O)(=O)/N=C(/NC(=S)Nc2c(C)n(C)n(-c3ccccc3)c2=O)c2ccccc2)cc1`, the CHT activity remaining % of control (stronger effect = lower value) was 39.1% (active).
`CCc1cc2c(N3CCN(c4nnc(CC)s4)CC3)ncnc2s1`: the CHT activity remaining % of control (stronger effect = lower value) is 67.1% (active).
`O=S(=O)(c1cccc(-c2nnc(SC(F)F)n2-c2ccccc2)c1)N1CCCCC1`: the CHT activity remaining % of control (stronger effect = lower value) entry is “inactive”.
In the case of `O=C(O)CC1=C(Nc2ccccc2)C(=O)N(c2ccccc2)C1c1ccc(Cl)cc1` (stereo not given) it was 26.7% (active).
For the molecule `COC(=O)c1ccccc1NC(=O)Cn1nc(C(F)(F)F)c2c1CCC2`, the CHT activity remaining % of control (stronger effect = lower value) entry was “inactive”.
Next, `COc1cccc(-c2nn(-c3ccccc3)cc2/C=C(\C#N)C(=O)NCCCn2ccnc2)c1`: 28.8% (active).
Next, `Cc1nn(CC(=O)NCC2CCCO2)c(=O)c2cc3ccccc3n12` (stereo not given): “inactive”; `O=C(Nc1nonc1-c1ccc(Cl)cc1)c1ccco1`: 68.2% (active); `CC(C(=O)NC1CCS(=O)(=O)C1)N1C(=O)/C(=C/c2ccc(Cl)cc2)SC1=S` (stereo not given): 69.7% (active).
In the case of `O=C(Nc1ccccc1C(=O)NCCCn1ccnc1)c1ccc(Cl)cc1Cl` it was 52.6% (active); in that of `CCC(Oc1ccccc1C)C(=O)Nc1ccc(S(=O)(=O)Nc2cc(C)on2)cc1` (stereo not given), 46.2% (active).
As to `COc1ccc(C(=O)NNC(=S)NC(=O)c2ccccc2)cc1`, the CHT activity remaining % of control (stronger effect = lower value) is 59.6% (active).
In the case of `O=C(C1CCN(S(=O)(=O)c2ccc(Br)s2)CC1)N1CCN(c2ccccc2)CC1` it was 41.8% (active); in that of `O=C(Nc1ccc(F)c(Cl)c1)C1CCN(S(=O)(=O)c2cccnc2)CC1`, 38.1% (active); in that of `CCC(C)c1ccc(NC(=S)NCc2ccccn2)cc1` (stereo not given), 45.6% (active).
Next, `CCn1c(SCCC(C)C)nnc1-c1c[nH]c2ccccc12`: 67.1% (active); `O=C(NCCc1ccc2c(c1)OCCO2)c1cc2ccccc2o1`: 42.2% (active); `CC(C)CCn1c(CN(C)Cc2ccccc2)nc2c1c(=O)n(C)c(=O)n2C`: “inactive”.
In the case of `O=c1c2ccccc2nnn1CSc1nc2sc3c(c2c(=O)n1CC1CCCO1)CCC3` (stereo not given), the CHT activity remaining % of control (stronger effect = lower value) is 24% (active).
With `COC(=O)C(C(=O)Nc1cccc(Cl)c1C)C1CCCC1` (stereo not given), the CHT activity remaining % of control (stronger effect = lower value) result is “inactive”.
For `CC(C)n1c(=S)[nH]c2cc(C(F)(F)F)ccc21`, the CHT activity remaining % of control (stronger effect = lower value) is 59.3% (active).
